Here are results for 40 molecules from PubChem BioAssay (Tox21).

Records with an inconclusive call do not appear. Entries that show only a call come without a potency. Values without a mark were called inactive. Activity calls are given as the source filed them. Calls follow the shape of the dose curve; as a rule, active = well fitted inhibition curve with a large enough effect in the signal ratio in the repeat runs; inconclusive = weak or mixed curves, or effect the other way; inactive = flat fitted curve, though single readings scatter; the % refers to the signal ratio.
Potency is read from the fitted curve at half-maximal effect.

The assay in a line: qHTS assay for small molecule disruptors of the mitochondrial membrane potential (AID 720635). The settings on record: HepG2 mitochondrial membrane potential, Mito-MPS dye ratio; series mostly up to 83.2 µM. The source says:
U.S. Tox21 Program National Center for Advancing Translational Sciences [NCATS] NIH Chemical Genomics Center [NCGC] U.S. Environmental Protection Agency [EPA] National Institutes of Environmental Health Sciences [NIEHS] National Toxicology Program [NTP] U.S. Food and Drug Administration [FDA] Tox21 Assay Overview: Mitochondrial membrane potential (MMP), one of the parameters for mitochondrial function, is generated by mitochondrial electron transport chain that creates an electrochemical gradient by a series of redox reactions. This gradient drives the synthesis of ATP, a crucial molecule for various cellular processes. Measuring MMP in living cells is commonly used to assess the effect of chemicals on mitochondrial function. […] The dye accumulates in the mitochondria of healthy cells as aggregates, with red fluorescence. The mitochondrial potential collapses and the dye can no longer accumulate in the mitochondria and remains in the cytoplasm in monomers, with green fluorescence.
Tox21 Assay Protocol Summary: 2,000 HepG2 cells in 5 uL/well were dispensed into black, clear-bottom 1536-well plates using a Multidrop Combi (Thermo Scientific) dispenser. The assay plates were incubated overnight at 37C to allow cells to attach to the wells, followed by the transfer of 23 nL compound or DMSO vehicle by a pin tool (Kalypsys). The plates were incubated for 1 hr at 37C and 5% CO2, followed by the addition of 5 uL of 2X Mito-MPS dye (BD Biosciences) into each well using Flying Reagent Dispenser (Aurora Discovery) and then following 30 min incubation at 37C. Fluorescence intensity (490nm excitation and 535nm emission for monomers; and 540nm excitation and 590nm emissions for aggregates) was measured using an Envision plate reader.
Background: Quantitative high-throughput screening tests each substance at several concentrations.
Consider `CCOC(=O)CCc1ccccc1`, for which the Potency result is “inactive”.

`C=CCCCCCCCCCCC`: the ratio activity, negative = MMP loss is -12.5% [at 8.08 µM].

As for `O=C(Oc1ccccc1C(=O)O)c1ccccc1O`, the Potency entry was “inactive”.

For `CCOC(=O)CC#N`, the Potency result was “inactive”.

Consider `CN=C(NC#N)NCCSCc1csc(N=C(N)N)n1`, for which the Potency result was “inactive”.

For the molecule `CC(=O)c1ccc(OCC(=O)N2CCCCC2)cc1`, the Potency result is “inactive”.

Turning to `C=CCOc1c(Br)cc(C(C)(C)c2cc(Br)c(OCC=C)c(Br)c2)cc1Br`, the Potency entry was “inactive”.

For the molecule `CCC1COC(=O)O1` (stereo not given), the Potency result is “inactive”.

Turning to `COC(=O)CCC(=O)O`, the Potency result is “inactive”.

Turning to `CCCCC(=O)N(C)C`, the Potency result is “inactive”.

Regarding `CCC(C)(C)C1CCC(=O)CC1`, the Potency result is “inactive”.

Regarding `O=C(c1ccc2c(c1)C(=O)OC2=O)c1ccc2c(c1)C(=O)OC2=O`, the Potency entry was “inactive”.

`Nc1ccc(S(=O)(=O)NC(=O)c2ccccc2)cc1`: the Potency entry is “inactive”.

For `CC(=O)/C=C/c1ccco1`, the Potency result is “inactive”.

In the case of `CC(=O)OCCCc1ccccc1`, the Potency entry is “inactive”.

For the molecule `CNCc1ccccc1`, the Potency result was “inactive”.

For the molecule `O=c1[nH]c(=O)c2[nH]c(=O)[nH]c2[nH]1`, the Potency entry is “inactive”.

Turning to `C[C@H]1O[C@H](O[C@H]2[C@H](O)[C@@H](O)[C@@H](O[C@H]3[C@H](O)[C@@H](O)[C@H](O)O[C@@H]3CO)O[C@@H]2CO)[C@H](O)[C@@H](O)[C@@H]1N[C@H]1C=C(CO)[C@@H](O)[C@H](O)[C@H]1O`, the Potency result was “inactive”.

Consider `O=C(O)CCNC(=O)c1ccccc1`, for which the Potency result was “inactive”.

In the case of `O=C1c2ccccc2-c2ccccc21`, the Potency is 55.9 µM (active).

Turning to `C[Si]1(C)N[Si](C)(C)N[Si](C)(C)N1`, the Potency is 27.3 µM (active).

Take `CCCCCCCCCCCCOC(C)=O`: the Potency entry was “inactive”.

As to `CCCCCCCCCCC`, the Potency result is “inactive”.

Take `CCCC(C)CC` (stereo not given): the Potency result was “inactive”.

In the case of `NC(=O)NC(=O)Cc1ccccc1`, the Potency result was “inactive”.

Take `CC1CCC(C(C)(C)S)C(=O)C1` (stereo not given): the Potency result was “inactive”.

In the case of `CCCCCCCCCCCCCCCC(=O)NCCO`, the Potency entry is “inactive”.

Turning to `CC(C)(C)c1ccc(C=O)cc1`, the Potency entry was “inactive”.

Take `CCCCCCCCCOCC1CO1` (stereo not given): the Potency entry was “inactive”.

As for `NCCc1ccn[nH]1`, the Potency result was “inactive”.

Consider `CCOC(=O)OCC/C(SC(=O)OCC)=C(\C)N(C=O)Cc1cnc(C)nc1N`, for which the Potency entry was “inactive”.

As to `Nc1c(NC/C=C\COc2cc(CN3CCCCC3)ccn2)c(=O)c1=O`, the Potency entry is “inactive”.

As for `Nc1ccnc(=O)[nH]1`, the Potency entry was “inactive”.

For `CO[Si](CCCS)(OC)OC`, the Potency entry was “inactive”.

For the molecule `O=c1[nH]c(=O)c2ccccc2o1`, the Potency entry is “inactive”.

Take `O=c1cc(O)c(Cl)c[nH]1`: the Potency entry is “inactive”.

`O=C1OC(=O)c2ccccc21`: the Potency result is “inactive”.

On to `Cc1nc(C)nc(N2C[C@@H](C)N(c3ccnc([C@@H](C)O)n3)[C@@H](C)C2)n1`, for which the Potency result was “inactive”.

For the molecule `CC(C)COC(=O)COc1ccc(Cl)cc1Cl`, the Potency entry is “inactive”.

Take `Nc1ccc(/C=C/c2ccc(N)cc2S(=O)(=O)O)c(S(=O)(=O)O)c1`: the Potency result was “inactive”.
